Measured values reported in PubChem BioAssay AID940 (Emory University Molecular Libraries Screening Center, 2007).
Values joined by “and” are separate entries in the source; they are usually repeats but may differ in a detail not shown here. Identical values can stand only once. Hit rate of the full screen: of about 260,000 compounds, about 2,200 (0.85%) were called active.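 How the source made its calls: active means compounds whose cAMP rise, as percent of the full-agonist control response, exceeds 60; inactive means the rest.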 For the sample, actives were picked, then their nearest neighbours and some compounds at random.

biological target: Prostaglandin E2 receptor EP2 subtype (Homo sapiens) (UniProt P43116); test: modulation of human EP2 prostaglandin signaling – cell-based, HTRF cAMP, PGE2 stimulation, primary screen (AID 940); details: EP2-expressing cells, cAMP HTRF FRET, PGE2 co-stimulation; at 25 µM; stronger effect = higher value;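 further: rat C6 glioma line stably carrying human EP2 under a CMV promoter; the protocol text gives 20 µM as final concentration; 100% = response of wells given 1 µM PGE2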
Sequence (P43116 whole entry, looked up): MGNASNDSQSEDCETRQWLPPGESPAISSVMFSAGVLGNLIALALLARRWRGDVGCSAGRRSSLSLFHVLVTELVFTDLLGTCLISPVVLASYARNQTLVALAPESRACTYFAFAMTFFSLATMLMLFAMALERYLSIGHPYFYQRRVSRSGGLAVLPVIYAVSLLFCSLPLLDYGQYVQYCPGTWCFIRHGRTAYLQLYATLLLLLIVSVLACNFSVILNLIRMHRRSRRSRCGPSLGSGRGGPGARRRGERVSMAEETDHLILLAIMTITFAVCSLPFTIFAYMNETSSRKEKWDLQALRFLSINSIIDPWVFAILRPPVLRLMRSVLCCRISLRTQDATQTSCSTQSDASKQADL

induction, active:
CCOC(=O)C1=C(CN2CCc3ccccc32)NC(=O)NC1c1cccc([N+](=O)[O-])c1 (centres undefined) 64.5%
Nc1nc(Br)c2ccccc2c1-c1ccc(F)cc1 62%
CC1(C)C2CCC1(C)C(OC(=O)c1ccc(O)cc1)C2 (centres undefined) 67.5%
Cc1ccc2[nH]c(=O)c(CN(CCc3ccccc3)Cc3nnnn3C3CCCCC3)cc2c1 71.2%
CCOc1ccc(/C=N/NC(=O)CSc2ccccn2)cc1O 65.8%
CN(C)Cc1ccc(F)cc1Sc1cc(Cl)ccc1Cl 75.3%
Oc1ccc(/C=N/N(Cc2ccccc2)c2ccccc2)cc1 67.5%
CCCC(=O)Nc1ncnc2c1ncn2C1O[C@@H]2COP(=O)(O)O[C@H]2[C@H]1OC(=O)CCC (some centres undefined) 107%
Cc1ccc(Nc2cc(C)nc3c(C)ccc([N+](=O)[O-])c23)cc1 66.4%
CCc1ccc2oc(=O)cc(CN3CCCCC3C)c2c1 (centres undefined) 64.2%
Cc1cc(C#N)c(SCC(N)=O)nc1-c1ccc(F)cc1 65.8%
FC(F)(F)c1cccc(-c2cc3ccccc3nc2N2CCCC2)c1 65.5%
Cc1ccccc1-c1n[nH]c(=S)n1/N=C/c1ccc(-c2ccccc2Br)o1 77%

induction, inactive:
CCCc1nc(SCC(=O)Nc2ccc(S(=O)(=O)N(C)C)cc2)c2ccccc2n1 0.33%
CCS(=O)(=O)N1CCN(c2nc3ccccc3s2)CC1 -84.9%
NC(=O)Cn1c(=O)oc2ccccc21 8.45%
CN(C(=O)Cc1ccccc1F)c1nc2c(s1)CCc1occc1-2 -25.4%
CC[N+](C)(CC[N+](C)(C)C)Cc1cc2ccccc2o1 (centres undefined) -3.15%
CCc1nc(C)ccc1OCC(=O)N(CC)CC 8.52%
COC(=O)CSc1nnc(CSc2nc(C)cc(C)n2)n1-c1ccc(C)cc1 -20.7%
COc1ccccc1NC(=S)N(Cc1cc2c(C)cc(C)cc2[nH]c1=O)C1CCCC1 3.07%
CCc1nn(CC(=O)NCc2cccnc2)c(=O)c2cc3ccsc3n12 1.61%
Cc1cc(C)nc(SCCn2c(N3CCC(C)CC3)nc3c2c(=O)[nH]c(=O)n3C)n1 1.48%
CCOc1ccc2cc(C#N)c(SCC(=O)OC)nc2c1 47%
Cc1ccc(C(=O)OC2CCCN(C)C2)cc1 (centres undefined) 11.9% and -29.7%
COC(=O)C1NN=C(C(=O)c2ccc(Br)cc2)C1c1cccc(Br)c1 (centres undefined) 0.95%
C=CCn1c(SC(C)C(=O)OC)nc2c1c(=O)[nH]c(=O)n2C (centres undefined) -1.3%
CCn1c(SCC(=O)Nc2cccc3ccccc23)nc2c1c(=O)n(C)c(=O)n2C -26.4%
CCn1c(SCC(=O)Nc2ccc(C(=O)OC)cc2)nnc1-c1cccnc1 -7.67%
CCn1c(SCC(=O)Nc2cc(Cl)ccc2Cl)nc2sc(C)c(C)c2c1=O 8.59%
Cc1cc(CN2CCc3c(nc(N4CCCC4)[nH]c3=O)C2)c(C)n1-c1cccnc1 -32.9%
CN(C)CCCn1c(SCCN2C(=O)c3ccccc3C2=O)nc2ccccc2c1=O -26%
COc1cc(OC)c(NC(=O)c2ccc(Br)o2)cc1Cl -17.9%
O=C(NCCc1ccco1)c1nn(Cc2ccccc2)c(=O)c2ccccc12 44.9%
COC(=O)CSc1nnc(-c2ccc3[nH]c(C)c(C)c3c2)o1 -58.2%
Cc1ccc(NC(=O)c2c(NC(=O)CCC(=O)O)sc3c2CCCCC3)cc1 12.1% and -20.9%
CCc1cc(N2C3CCC2CC(O)(c2ccco2)C3)n2nc3nc(C)cc(C)c3c2n1 (centres undefined) 13.8%
COc1ccc2cc(C)c3nn(CC(=O)N4CCC(C)CC4)c(=O)n3c2c1 -70.2%
CC(C(=O)N1CCC(n2nc(-c3ccco3)ccc2=O)CC1)c1ccccc1 (centres undefined) -23.1%
CC(C)(C)C(=O)c1cn(CC(=O)N2CCCCC2)c2ccccc12 -9.2%
Cc1ccccc1OCCCC(=O)Nc1nnc(C2CCCCC2)s1 -40.5%
Cn1c(=O)[nH]c(=O)c2c1nc(NCCCO)n2Cc1cccc2ccccc12 22%
COCCn1c(=O)n(CC(=O)N2CCN(c3ccccc3F)CC2)c2cccnc21 0.09%
CCCOc1ccc(C2C(C(=O)Nc3ccccc3OC)=C(C)Nc3ncnn32)cc1 (centres undefined) 2.41%
CCOC(=O)C1=C(CNC2CCCCC2)NC(=O)NC1c1cc(C)ccc1C (centres undefined) 34.3%
CCC(c1nnnn1C(C)(C)CC)N(Cc1cccs1)Cc1cc2ccc(C)c(C)c2[nH]c1=O (centres undefined) 48.5%
Cc1occc1-c1nn(C2CCN(S(=O)(=O)N(C)C)CC2)c(=O)o1 -53%
O=C(c1cccs1)N1CCCC(c2nc(-c3ccc(F)cc3)no2)C1 (centres undefined) -45.6%
COc1cccc(CN(Cc2ccco2)Cc2cncn2C)c1 -1.11%
CN(C)CCOc1ccc(Cl)cc1C(C)(C)C -0.86%
CCn1c2cc(C)sc2c2cnn(CC(=O)Nc3ccc(F)cc3)c(=O)c21 -32.1%
NC(=O)c1nnn(-c2ccc(S(=O)(=O)N3CCCCC3)cc2)c1N 11.5%
Cc1ccc(-c2c(C)[nH]n3c(=O)c4c(nc23)CCC4)cc1 -89.9%
Cn1c(=O)c2c(nc(N3CCN(c4ccccc4)CC3)n2CCC#N)n(C)c1=O -28.3%
Cc1cc(NC(=O)CSc2nnc3c4c5c(sc4nc(C(C)C)n23)CCCC5)no1 0.87%
COc1ccccc1-c1ocnc1C(=O)Nc1ccc(N2CCC(C)CC2)c(C(N)=O)c1 -7.54%
COc1ccc(-c2nnn(CC(=O)Nc3ccc(F)cc3F)n2)cc1OC -72%
CCC(c1nnnn1C1CCCC1)N(Cc1cccs1)Cc1cc2cccc(C)c2[nH]c1=O (centres undefined) 46.6%
COC(=O)c1ccccc1NC(=O)CSc1nnnn1C 20.6% and 0.97%
O=C(Nc1cc(Cl)cc(Cl)c1)C1CCN(C(=O)c2cccs2)CC1 -118%
Cc1ccc(CC(=O)NCc2ccco2)cc1 8.03%
COc1ccc2c(c1)C(C)=CC(C)(C)N2C(=O)Nc1ccccc1 43%
COc1ccc2[nH]c(=O)c(CN(CCCO)C(=S)NCCCN(C)C)cc2c1 -11.3%
CCOC(=O)C1=C(C)NC(=O)NC1c1ccccc1 (centres undefined) 19%
